According to PubChem BioAssay (NCI):
The panel holds about 83,000 compounds, 20% with a hit somewhere; the sample as a whole holds those more often.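 Cells were grown in 96-well plates and exposed to the test compound at a single concentration for 48 hours; results are reported as percent growth, with values below 10 considered active.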 Active and inactive are the calls of the source.

What was measured:
Test in all cases: NCI-60 one-dose screen, 48 h (100 = growth as untreated, 0 = no growth, -100 = all killed)
SR leukemia = settings: 10 µM unless noted
RPMI-8226 leukemia = settings: 10 µM unless noted
OVCAR-8 ovarian = settings: 10 µM unless noted
OVCAR-5 ovarian = settings: 10 µM unless noted
OVCAR-4 ovarian = settings: 10 µM unless noted
SK-OV-3 ovarian = settings: 10 µM unless noted
IGROV1 ovarian = settings: 10 µM unless noted
OVCAR-3 ovarian = settings: 10 µM unless noted
HS 578T breast = settings: 10 µM
NCI/ADR-RES ovarian = settings: 10 µM unless noted
T-47D breast = settings: 10 µM unless noted
BT-549 breast = settings: 10 µM unless noted
MDA-MB-435 melanoma = settings: 10 µM unless noted
SW-620 colon = settings: 10 µM unless noted
MCF7 breast = settings: 10 µM unless noted
HCT-116 colon = settings: 10 µM unless noted
HCC-2998 colon = settings: 10 µM
KM12 colon = settings: 10 µM unless noted

Measured: growth

CN(N)c1nc2sc3c(c2c(=O)[nH]1)CCCC3
inactive: SR leukemia 104% | RPMI-8226 leukemia 103% | OVCAR-8 ovarian 102% | OVCAR-5 ovarian 131% | OVCAR-4 ovarian 103% | SK-OV-3 ovarian 82.7% | IGROV1 ovarian 90.1% | OVCAR-3 ovarian 99.7% | HS 578T breast 94.6% | NCI/ADR-RES ovarian 104% | T-47D breast 76.6% | BT-549 breast 91.2% | MDA-MB-435 melanoma 97.1% | SW-620 colon 101% | MCF7 breast 83.4% | HCT-116 colon 94.9% | HCC-2998 colon 96% | KM12 colon 95.7%

COc1cc2cc(NCc3ccc(Cl)cc3)nc(C)c2cc1OC
inactive: SR leukemia 18.7% | RPMI-8226 leukemia 14.3% | OVCAR-8 ovarian 40.9% | OVCAR-5 ovarian 41.2% | OVCAR-4 ovarian 82.3% | SK-OV-3 ovarian 68% | IGROV1 ovarian 43% | OVCAR-3 ovarian 49.4% | HS 578T breast 70.5% | NCI/ADR-RES ovarian 33.6% | T-47D breast 47.1% | BT-549 breast 30.8% | MDA-MB-435 melanoma 10.9% | SW-620 colon 19.3% | MCF7 breast 51.8% | HCC-2998 colon 27.2% | KM12 colon 37.2%
active: HCT-116 colon 8.8%

COc1cc2c(c(OC)c1)C1c3ccccc3NC(=O)N1CC2 (stereo not given)
active: OVCAR-3 ovarian -6.26% | NCI/ADR-RES ovarian 1.85% | MDA-MB-435 melanoma -48.8%
inactive: SR leukemia 13.2% | RPMI-8226 leukemia 16.4% | OVCAR-8 ovarian 44.3% | OVCAR-5 ovarian 48.6% | OVCAR-4 ovarian 50.4% | SK-OV-3 ovarian 52.8% | IGROV1 ovarian 60.2% | HS 578T breast 16.4% | T-47D breast 44% | BT-549 breast 50.3% | SW-620 colon 20.5% | MCF7 breast 18.1% | HCT-116 colon 30.6% | HCC-2998 colon 53.4% | KM12 colon 26.2%

COc1cc(-c2nc(C(=O)Nc3ccc(C)cc3)nn2-c2ccc(F)c(F)c2)cc(OC)c1OC
inactive: SR leukemia 91.8% | RPMI-8226 leukemia 103% | OVCAR-8 ovarian 103% | OVCAR-5 ovarian 117% | OVCAR-4 ovarian 103% | SK-OV-3 ovarian 89.1% | IGROV1 ovarian 86.9% | OVCAR-3 ovarian 107% | HS 578T breast 121% | NCI/ADR-RES ovarian 93.6% | T-47D breast 77.1% | BT-549 breast 100% | MDA-MB-435 melanoma 93.3% | SW-620 colon 110% | MCF7 breast 95.1% | HCT-116 colon 95.7% | HCC-2998 colon 86.6% | KM12 colon 102%

OCCNC(=S)Nc1ccc(-c2nc(N3C[C@H]4CC[C@@H](C3)O4)c3cccn3n2)cc1
inactive: SR leukemia 11.1% | SW-620 colon 11.6% | HCT-116 colon 22.6% | HCC-2998 colon 20.8% | KM12 colon 12%
active: RPMI-8226 leukemia 5.44% | OVCAR-8 ovarian -7.06% | OVCAR-5 ovarian -4.85% | OVCAR-4 ovarian -7.17% | SK-OV-3 ovarian -33.7% | IGROV1 ovarian -19.9% | OVCAR-3 ovarian -4.31% | HS 578T breast -28.6% | NCI/ADR-RES ovarian 3.87% | T-47D breast -22.5% | BT-549 breast -8.04% | MDA-MB-435 melanoma 0.28% | MCF7 breast 9.19%

CCCCCCC1(/C=N/NC(N)=O)NC(=O)NC1=O (stereo not given)
inactive: SR leukemia 102% | RPMI-8226 leukemia 111% | OVCAR-8 ovarian 105% | OVCAR-5 ovarian 89% | OVCAR-4 ovarian 98% | SK-OV-3 ovarian 83.2% | IGROV1 ovarian 105% | OVCAR-3 ovarian 111% | HS 578T breast 114% | NCI/ADR-RES ovarian 100% | T-47D breast 87.8% | BT-549 breast 94.1% | MDA-MB-435 melanoma 101% | SW-620 colon 104% | MCF7 breast 91.2% | HCT-116 colon 84.2% | HCC-2998 colon 94.5% | KM12 colon 97%

CNC(=O)c1cc(Oc2ccc3nc(NC(=O)Nc4ccc(Cl)c(C(F)(F)F)c4)sc3c2)ccn1
active: OVCAR-8 ovarian -11.1% | OVCAR-4 ovarian -34% | OVCAR-3 ovarian -61.1% | HS 578T breast -16.1% | T-47D breast -2.44% | HCT-116 colon -22%
inactive: SR leukemia 22.6% | RPMI-8226 leukemia 61.4% | OVCAR-5 ovarian 30.8% | SK-OV-3 ovarian 12.7% | IGROV1 ovarian 56.8% | NCI/ADR-RES ovarian 11.4% | BT-549 breast 17.4% | MDA-MB-435 melanoma 12.9% | SW-620 colon 21.5% | MCF7 breast 20.8% | HCC-2998 colon 46.6% | KM12 colon 29.8%

COC(=O)[C@@H](NC(=O)[C@@H](OC)[C@@H]1Cc2cc3cc(OC4CC(OC5CC(O)C(O)C(C)O5)C(O)C(C)O4)c(C)c(O)c3c(O)c2C(=O)[C@H]1OC1CC(OC2CC(OC3CC(C)(O)C(O)C(C)O3)C(O)C(C)O2)C(O)C(C)O1)C(C)C (stereo not given in full)
inactive: OVCAR-8 ovarian 12.6% | OVCAR-4 ovarian 13.4% | SK-OV-3 ovarian 20.4% | IGROV1 ovarian 32.3% | OVCAR-3 ovarian 15.3% | NCI/ADR-RES ovarian 69.6% | T-47D breast 10.2% | MDA-MB-435 melanoma 18.9% | SW-620 colon 16.6% | HCC-2998 colon 11.2%
active: SR leukemia -8.16% | RPMI-8226 leukemia -1.18% | OVCAR-5 ovarian 2.67% | HS 578T breast -13.9% | BT-549 breast -20.7% | MCF7 breast 6.73% | HCT-116 colon 4.79% | KM12 colon 4.63%

C[C@@H](C[C@H](CCO)c1cc(C(F)(F)F)cc(C(F)(F)F)c1)c1ccc2ccccc2c1
inactive: SR leukemia 30.6% | RPMI-8226 leukemia 79.3% | OVCAR-8 ovarian 102% | OVCAR-5 ovarian 106% | OVCAR-4 ovarian 94.6% | SK-OV-3 ovarian 98.3% | IGROV1 ovarian 75.3% | OVCAR-3 ovarian 81% | HS 578T breast 106% | NCI/ADR-RES ovarian 85.3% | T-47D breast 55.2% | BT-549 breast 102% | MDA-MB-435 melanoma 38.8% | SW-620 colon 88.7% | MCF7 breast 78.9% | HCT-116 colon 67.6% | HCC-2998 colon 86.1% | KM12 colon 71.3%

CC(CCCC(=O)O)c1ccoc1 (stereo not given)
inactive: SR leukemia 102% | RPMI-8226 leukemia 104% | OVCAR-8 ovarian 109% | OVCAR-5 ovarian 105% | OVCAR-4 ovarian 99.7% | SK-OV-3 ovarian 95.1% | IGROV1 ovarian 102% | OVCAR-3 ovarian 105% | HS 578T breast 112% | NCI/ADR-RES ovarian 104% | T-47D breast 89.6% | BT-549 breast 108% | MDA-MB-435 melanoma 107% | SW-620 colon 110% | MCF7 breast 94.1% | HCT-116 colon 101% | HCC-2998 colon 96.7% | KM12 colon 98.7%
